Screen size: about 53,000 sequences; about 3,700 (7%) were called active. The full list was thinned out, with actives kept by preference. A number with no mark means an inactive call.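 The calls were made as follows: active = gene knockdowns whose robust z-score for IL-1 alpha signal is at least 2 or at most -2, so actives lie on both sides; inactive = the rest.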

This assay is described as follows: Components of the Cytosolic LPS Sensing Pathway: Gene Identification via Genome-wide siRNA Screen.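 Also: robust z of the log signal after scaling to non-targeting control siRNA wells of the plate.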 The note with it: RAW264.7 macrophages, IL-1a HTRF, actives lie on both sides, screened at 100 nM (by protocol), cells primed 5 h with Pam3CSK4 first. Summed up:
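RAW264.7; siRNA 100 nM final, RNAiMAX, 48h 37 degrees C; Pam3CSK4 5 h; LipidA + TransIT-TKO 24 h; IL-1a HTRF; CellTiter-Glo viability; robust z vs negative-control median.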
As to CCUGUUGUAUUGUUUAGCGTT against Ago2, the z-score is -0.402.
The value for GCCUUUGUGGACCAUCCAATT against Thy1 was -0.954; that for GCAAAGUUCACCUAAUUGGTT against Lipc was -1.03; that for GGCAAAAGGGACAAAAACUTT against Gadd45a was -1.64.
The value for GGACCAAAAUCUAGAAUACTT against Zfp629 was -0.898.
On to GGAGGAGACUCAGCAGAUUTT against Gzmn, for which the z-score is 2.29 (active).
As to GCCUGACUUUAAUGAAGAATT against Slf2, the z-score was -1.77.
The value for GCCCAAAAAGUGCUUGCUGTT against Tmem215 was -1.76; that for GCACUCUCUACUCUAUUAATT against Ackr2 was 2.68 (active).
For the sequence GCAGGGAAUAGCAAACUUATT against Nfil3, the z-score is 1.18.
Turning to GGAAUCAUUGACGUAAUCATT against Chil3, the z-score was 1.99.
Regarding CGCAUAUCUAGAAUGGUUATT against 2810021J22Rik, the z-score was 1.74.
For GGAGACAUAUGAAGAGAUATT against Lsm3, the z-score was -0.702.
Under GGCCAGACAUGUUGAAGAATT against Ssna1 stands -2.42 (active); under “CGAAUUAAUCUCACAGGAGTT against Vps53”, 0.44.
Take GGCUGAAAAUGGGAAGCUUTT against Gm5069: the z-score was 0.0536.
Under CCUAUAAGUGAACUGUGAUTT against Aig1 stands -0.71; under GGAGAAUGAGUGGUAUCUGTT against Msh2, -1.48; under GGAGAAGAUAGAAGCUGAGTT against Rad23a, -1.66.
Under GGAACUAACGGAAUUACUGTT against Arl3 stands 0.951; under GGCGAGUCUACGUGACACUTT against Arrb1, 0.701.
The value for GGCAAUGUCUUCUCCAAUATT against Dedd was -0.652; that for GGCCGUUUCCUACCUCAUGTT against Cckbr was -1.09.
GGGUUUAGAGACCCUGAGATT against Klc2: the z-score was -2.09 (active).
Regarding GCUCUUUCUAGCUUAUGAUTT against Chmp1b, the z-score was -0.464.
The value for GGGCAUGUGGAUGACUGAUTT against Gnptg was 2.04 (active); that for GGUGCUUGUGGGUAACAAGTT against Rab33a was 1.94.
Turning to GGCUAACCACAUUUGCUUCTT against Zic4, the z-score is 0.759.
The value for GCGGUUAUAAUGGGACCAUTT against Kif15 was 3.21 (active).
The value for GGAAAAUGGAAUCUUCGGUTT against Pus10 was -1.4; that for GGACUUAACUAGUUGACAATT against Pclaf was -1.06; that for GGAGGGUGAAGAGAAUGGUTT against R3hdm2 was 1.14.
The value for GGACCAAGCUGUUAUUAACTT against Dhodh was 0.46.
In the case of ACACCUGCCUGCAUCUACUTT against Tcp10a, the z-score is 1.5.
The value for CGAGAGCUAAAAAGAGUAATT against Chd1 was 0.42; that for CCAGUAAAAAUUGAAGGCUTT against Capza2 was 0.565; that for GGUUAUCAUGAGGCCUUGGTT against Olfr1339 was -2.38 (active).
The value for GCAGUUAUGUUAUAGCUGCTT against Ctu2 was 0.0152; that for CCAGACUCCUCUUAGAAGGTT against Ankrd34c was 0.73; that for CCCAAAGCUAUCAUAUCAATT against Aff4 was 0.508.
Take GGCUUUACUACUCAACCAUTT against Gjb3: the z-score was -0.388.
Under GGAUGUGGAGCAAGUGAAGTT against Stx1b stands -2.05 (active); under GGGUACAGUCCGAUACAGUTT against Nploc4, -1.79.
As to CCAUAAGGUAACCUGUACATT against Serpinb1c, the z-score was -0.244.
Regarding GGGUGACAUGAUUUUAACUTT against Fbh1, the z-score was -0.727.
The value for GGCUCCUACCAAUCUCACUTT against Calcr was -0.548; that for GCCGACUGGUUAAAUACAUTT against Nme3 was 5.79 (active); that for GGUAGAGAUCAUCAAUGCATT against Ggt5 was 0.0858.
For the sequence GGGAAUGGCUAAUGUUUAUTT against Stk38l, the z-score was 2.32 (active).
Under GGGAUGUGAAAUGCACCUUTT against Rftn1 stands -1.03; under CCCGUCCCAUCCAUUAUUUTT against Zfp787, -1.19; under GGGACCGUCUUAAACAUCUTT against Rsl1d1, 2.92 (active).
As to GCCCGACCUGUUGAGAAGATT against Znhit3, the z-score is 1.43.
The value for GGUCUAAGUCUGAAUGGCCTT against Agrp was 0.539; that for GGAGCAAAGCUAAAUGUUGTT against Far1 was -0.476.
Consider GAUGCUAGUGAACCUCAUGTT against Olfr1020, for which the z-score is -0.765.
For the sequence GUACUUUCUUGAACCAGAGTT against Cacng7, the z-score is -0.486.
The value for GAGUUGUACUCUUCACUAUTT against Olfr497 was -2.6 (active).
Under CCAUUGUGUGGUACUUAAATT against Mrm3 stands 0.448; under GGUAUAGUAGUGGAAGAUUTT against Uso1, 0.341.
The value for CCAAGAGCUGAAACAAGAATT against Ankrd12 was -2.01 (active); that for GGUAGAGACCGCAUAGAAATT against Aqp8 was 2; that for GCUCCUUGGGCGAUUUCAGTT against Aggf1 was 0.265.
As to GAGAGAGACAAUCCUGAAGTT against Klra22, the z-score was -0.0539.
Regarding GGUACAAAGACUGACGAGUTT against Gnptg, the z-score is 0.00278.
For GCCCUAAAUCCUUUUAUUATT against Trpc7, the z-score was 2.78 (active).
On to GGACGUGCUUACAUUGUACTT against Pcdhb9, for which the z-score was -0.212.
Take GGCAGUAGUUAGCAAAUAUTT against Ska1: the z-score was -1.24.
Under GCGAUUCUGUUGUUAGCUUTT against Rln1 stands 0.134.

The values are drawn from PubChem BioAssay AID1508600 (Functional Genomics Laboratory (NCATS/FGL), 2020).
